# Screens (PubChem)
# This is a sample that favours compounds with a hit; in the whole collection about 4.8% have one here.
# Mdm2-MdmX inh: inhibitors of human Mdm2-MdmX association, primary screen, cell-based, luminescence, split luciferase, SaOS-2, uHTS; SaOS-2 split-luciferase Mdm2/MdmX complementation; inhibition, % at 8 µM; hit rate 3% among 330,000; AID 485346, 2010;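 active = inhibition of at least 50% at 8 µM in the primary screen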
# Target sequence (O15151 whole entry, looked up): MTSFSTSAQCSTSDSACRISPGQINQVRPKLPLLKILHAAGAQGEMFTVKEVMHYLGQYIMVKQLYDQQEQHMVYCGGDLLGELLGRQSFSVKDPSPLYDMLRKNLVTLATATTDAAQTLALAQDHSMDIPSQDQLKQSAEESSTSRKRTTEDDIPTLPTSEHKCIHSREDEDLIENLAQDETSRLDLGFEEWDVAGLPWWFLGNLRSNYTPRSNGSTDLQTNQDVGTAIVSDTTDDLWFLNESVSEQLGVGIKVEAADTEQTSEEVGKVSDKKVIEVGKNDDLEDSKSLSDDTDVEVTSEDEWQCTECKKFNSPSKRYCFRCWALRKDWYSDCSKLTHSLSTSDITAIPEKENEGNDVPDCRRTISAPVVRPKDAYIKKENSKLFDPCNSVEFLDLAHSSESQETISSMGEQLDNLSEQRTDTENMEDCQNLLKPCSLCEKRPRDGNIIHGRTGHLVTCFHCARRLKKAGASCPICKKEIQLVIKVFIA
# Target sequence (Q00987 whole entry, looked up): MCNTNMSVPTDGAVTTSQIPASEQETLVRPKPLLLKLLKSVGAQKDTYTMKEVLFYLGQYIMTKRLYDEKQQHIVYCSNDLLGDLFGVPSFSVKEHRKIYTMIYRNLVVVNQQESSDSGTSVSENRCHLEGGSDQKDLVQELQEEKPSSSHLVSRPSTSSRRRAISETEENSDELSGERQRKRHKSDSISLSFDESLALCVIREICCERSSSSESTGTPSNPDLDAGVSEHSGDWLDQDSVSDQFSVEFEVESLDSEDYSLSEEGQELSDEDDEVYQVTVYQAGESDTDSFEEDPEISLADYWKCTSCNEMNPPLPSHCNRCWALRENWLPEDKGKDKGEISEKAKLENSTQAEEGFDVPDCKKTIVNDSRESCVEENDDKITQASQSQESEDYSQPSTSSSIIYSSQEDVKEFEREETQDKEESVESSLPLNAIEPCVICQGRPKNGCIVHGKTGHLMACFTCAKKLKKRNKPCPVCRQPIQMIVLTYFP
# Beta apoptosis: inhibitors of cytokine-induced beta cell apoptosis, primary screen, luminescence; hit rate 0.8% among 300,000; AID 435005, 2010; protection from apoptosis, % (no concentration beside the values); INS-1E cytokine-induced death, ATP luminescence, 48 h; percent of positive-control rescue, neutral wells zero;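 active = Every replicate reaches about 75%, or at least half do and their mean reaches it too, limit read from the data; inconclusive = At least half of replicates reach the limit but their mean does not; inactive = Under half of replicates reach the limit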;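 note: higher means more ATP so stronger rescue from cytokine killing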
# MPTP block: mitochondrial permeability transition pore inhibitors, primary screen, biochemical, isolated mouse mitochondria, absorbance. Ca2+ swelling absorbance, 30 min. inhibition, % at 10 µM. hit rate 1.4% among 360,000. AID 602449, 2012;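 active = inhibition of 50% or more, scaled per plate between neutral and stimulator controls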
# CSC inhib: cancer stem cell viability inhibitors, primary screen, luminescence; cancer stem cell-like cells viability; inhibition, % at 7.5 µM; hit rate 1.1% among 300,000; AID 2717, 2010; in the data active = inhibition above about 75%; inconclusive = no clear call, values can overlap the other calls; tested in HMLE shEcad cells
# Calb FLC: C. albicans growth inhibition with fluconazole, primary screen, CaCi-2 strain, Alamar Blue fluorescence; C. albicans CaCi-2 (fluconazole-resistant clinical isolate) + fluconazole, 48 h; growth inhibition, % (test concentration not listed); hit rate 0.57% among 300,000; AID 1979, 2009;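 active = growth inhibition above about 58% in most replicates, limit read from the data, passing the limit was not always enough; inconclusive = exactly half the replicates above a set limit; inactive = most replicates below a set limit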;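 note: all wells also contain fluconazole at 8 µg/ml as a sub-toxic cotreatment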
# Hits are given with their value; i = inactive; ? = inconclusive; nt = not tested or not shown.
SMILES,Mdm2-MdmX inh,Beta apoptosis,MPTP block,CSC inhib,Calb FLC
O=C(CC12CC3CC(CC(C3)C1)C2)Nc1ccccc1N1CCOCC1,i,i,i,i,i
O=C(NCc1ccco1)c1ccc(-c2ccc(F)c(F)c2)c2ccoc12,nt,nt,i,nt,nt
CC(=O)c1ccc(NC(=O)C(C)Sc2nnc3ccccn23)cc1 (stereo unspecified),i,i,i,i,nt
Cc1ccc(S(=O)(=O)/N=C2/C=C(Sc3ncn[nH]3)C(=O)c3ccccc32)c(C)c1,nt,128.5,nt,102.6,nt
Cn1nnc(-c2ccc(OCc3ccccc3F)cc2)n1,i,i,i,i,i
O=C(/C=C/c1ccc2c(c1)OCCCO2)c1ccc2ccccc2c1O,i,i,i,94.8,i
c1ccc2c(c1)OCC(c1nnc3sc(-c4ccc5c(c4)OCO5)nn13)O2 (stereo unspecified),i,i,i,i,i
CC(C)CNC(=O)C1(C)CCCN1C(=O)c1ccc2c(c1)CCO2 (stereo unspecified),nt,nt,i,nt,nt
Cc1cccc2c(C(=O)N3CCN(c4ccccn4)CC3)cc(-c3cccc(Br)c3)nc12,i,112,i,i,i
O=C(NNC(=O)c1ccc(Br)s1)c1cccc(Cl)c1,i,i,i,nt,nt
O=C(NN=C1CCCC1)c1ccc(Cl)cc1,i,i,i,i,i
O=C(/C=C/c1ccc(F)cc1)NC(=S)NNC(=O)c1cnccn1,i,70,i,i,i
Cc1ccc2nc(-c3cccc(NS(C)(=O)=O)c3)cc(-c3ccccc3)c2c1,i,i,i,114.5,i
O=C1C(Nc2ccccc2)=C/C(=N/S(=O)(=O)c2cccs2)c2ccccc21,nt,105.2,i,112.5,i
O=C(COC(=O)Cc1ccc(Cl)cc1Cl)Nc1ccc(OC(F)F)cc1,i,i,i,i,i
O=Cc1ccc(-c2ccccc2C(=O)O)o1,i,i,i,i,i
CC(c1ccccc1)N1CCn2c(nc3cc(NS(C)(=O)=O)ccc32)C1 (stereo unspecified),i,i,i,i,108.7
Cc1ccc(S(=O)(=O)/N=C2\C(=O)c3ccccc3C([O-])=C2n2cc[n+](CCC(C)C)c2)cc1,i,90,i,i,i
CCCS(=O)(=O)NC(=O)C1(C)CCN(C(=O)c2cccs2)C1 (stereo unspecified),nt,nt,i,nt,nt
CN(C)CCCNC(=O)C[C@H]1C[C@H](C(=O)N2CCCCC2)[C@@]2(C)c3[nH]c4cc(-c5ccco5)ccc4c3CCN2C1=O,i,nt,i,nt,nt
COC(=O)c1c(NC(=O)C(=O)NCC2CCCO2)sc2c1CC(C)(C)OC2 (stereo unspecified),i,i,i,i,i
CC(C)CN(C(=O)COC(=O)C12CC3CC(CC(Cl)(C3)C1)C2)c1c(N)n(Cc2ccccc2)c(=O)[nH]c1=O,i,80.9,i,i,i
COc1ccc(NC(=O)c2cc(C3CCCCN3S(=O)(=O)c3cccs3)on2)c(C)c1 (stereo unspecified),nt,nt,i,nt,nt
Cc1cccc(-c2cnc(C(O)c3ccc(Cl)cc3C)[nH]2)c1 (stereo unspecified),nt,nt,i,nt,nt
O=C(Oc1c(Cl)cc(Cl)c2cccnc12)N1CCOCC1,i,i,i,i,91.7
SMILES,Mdm2-MdmX inh,Beta apoptosis,MPTP block,CSC inhib,Calb FLC
O=c1c(Cl)c(NCc2ccccc2Cl)cnn1C12CC3CC(CC(C3)C1)C2,i,i,i,95.5,i
COc1ccc(-c2oc3ccc(N4CCOCC4)cc3c2C#CCO)cc1,i,nt,i,96.9,i
c1ccc2sc(NN=C3CCCCCC3)nc2c1,i,i,i,i,106.3
CC1(C)C2CCC1(C)C(OC(=O)CNc1ccccc1)C2 (stereo unspecified),i,i,i,i,i
O=C(OCc1ccccc1F)c1cc2ccccc2cc1O,i,i,i,i,i
Cc1ccc(C(=O)Nc2ccnc(-c3cccnc3)n2)cc1,i,i,i,i,i
CC(=O)NCC(=O)NNC1CC(=O)N(c2cccc(Cl)c2)C1=O (stereo unspecified),i,nt,i,i,i
COc1ccc2cc(/C=N/NC(=O)c3ccc(CN(c4cccc(Cl)c4Cl)S(C)(=O)=O)cc3)c(Cl)nc2c1,i,i,i,85.1,i
O=C(COC(=O)C1(c2ccc(Cl)cc2)CCCC1)NCc1ccco1,i,i,i,i,i
CN(C)C(=O)/C(C#N)=C\c1cc(Br)c(Sc2ccc(Cl)cc2)o1,nt,i,i,103,nt
CC1(C)O[C@@H]2[C@H](O1)[C@@H](CO)O[C@H]2n1cnc2c(=O)[nH]cnc21,i,i,i,i,nt
Cc1ccc(NC(=O)CSc2nnc(Cc3csc(C)n3)o2)cc1,i,i,i,i,nt
C=CCN1CC(C(=O)N2CCC(Cc3ccc(Cl)cc3)(C(=O)OCC)CC2)CC1=O (stereo unspecified),i,i,i,i,i
Cc1ccc(-c2nn(-c3ccccc3)cc2C(=O)Nc2ccc(C)c(S(=O)(=O)N3CCOCC3)c2)cc1,i,i,i,i,i
NC(c1ccccc1)c1csc(Nc2ccc(C(F)(F)F)cn2)n1 (stereo unspecified),nt,nt,i,nt,nt
CCCc1ccc(Oc2c(-c3ccc(O)c(C)c3O)n[nH]c2C)cc1,i,i,i,100,i
COCCn1c(-c2ccc(NC(C)=O)cc2)nc2c1c(=O)[nH]c(=O)n2CC(C)C,i,i,i,i,i
Cc1cc(O)c(/C=N/Nc2cccc(Cl)c2)c(=O)o1,i,i,i,i,i
CC(C)(C)c1ccc(C(=O)Nc2ccc(N3CCOCC3)cc2)cc1,i,i,i,79.4,i
CCNC(=O)C1(C)CCCN(Cc2ccc(Oc3ccccc3)cc2)C1 (stereo unspecified),nt,nt,i,nt,nt
Nc1ccc(Nc2ccc([N+](=O)[O-])cc2[N+](=O)[O-])cc1,i,102,i,i,i
O=C(CS(=O)CC(=O)N(CC(=O)NC1CCCC1)c1ccccc1F)Nc1ccc(F)cc1 (stereo unspecified),i,i,i,i,i
COc1cccc(-c2sc3ccc(OC)cc3c2C#CCC(C)O)c1 (stereo unspecified),i,i,i,113.1,nt
COc1cc(C(=O)OCc2cc(=O)c(O)co2)ccc1OC(F)F,i,i,i,i,101.8
COc1ccc(C(=O)/C=C/c2cccs2)c(OC(=O)N2CCOCC2)c1,i,i,i,i,i
C#CCOCCOCCOCCNc1nc(N2CCN(C(=O)CCCCCCCCCCNC(=O)[C@H]([C@@H](C)CC)n3cc(CCCCN=C(N)N)nn3)CC2)nc(N2CCN(C(=O)CCCCCCCCCCNC(=O)[C@H](CCCCN)n3cc(C)nn3)CC2)n1,i,98.0,nt,i,nt
O=[N+]([O-])c1ccc(N=Nc2c(Cl)cc(O)cc2Cl)cc1,nt,121.5,i,110.1,?
Cc1ccc(NC(=S)c2nc3ccccc3[nH]2)cc1,i,i,i,i,85.5
COc1ccc(-c2ccc(C)cc2)cc1[C@H]1[C@@H]2C=CCC[C@@]2(C)C(=O)N1Cc1ccccc1,i,i,i,115.3,i
COC(=O)c1cn(CC(=O)NC2CCCCC2)c2ccccc12,i,i,i,i,100
